TRPML1 ag: agonists of human TRPML1 channel; Q9GZU1; TRPML1-expressing cells, Ca2+ dye fluorescence, FDSS; activation, % (no concentration beside the values); hit rate 0.12% among 410,000; in the data active = activation above about 50%; inconclusive = mostly about 30% to 49%; note: 0% is about no effect
Target sequence (Q9GZU1 whole entry, looked up): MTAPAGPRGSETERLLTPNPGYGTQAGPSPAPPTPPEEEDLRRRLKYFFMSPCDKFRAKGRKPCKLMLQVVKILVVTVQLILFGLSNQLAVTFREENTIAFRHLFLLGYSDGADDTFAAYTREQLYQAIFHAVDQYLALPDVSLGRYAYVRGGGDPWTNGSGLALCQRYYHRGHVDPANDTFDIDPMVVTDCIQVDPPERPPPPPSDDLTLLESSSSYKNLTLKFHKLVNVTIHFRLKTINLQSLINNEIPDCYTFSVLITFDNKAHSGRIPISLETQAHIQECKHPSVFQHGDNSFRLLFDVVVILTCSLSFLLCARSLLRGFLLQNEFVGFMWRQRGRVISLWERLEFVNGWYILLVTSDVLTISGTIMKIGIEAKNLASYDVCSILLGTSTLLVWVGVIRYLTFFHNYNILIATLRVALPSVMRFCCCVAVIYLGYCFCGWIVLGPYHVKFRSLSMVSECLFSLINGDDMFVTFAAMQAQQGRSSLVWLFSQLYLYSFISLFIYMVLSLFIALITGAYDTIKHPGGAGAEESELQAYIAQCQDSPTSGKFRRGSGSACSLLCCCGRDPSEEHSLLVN
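Cells: TRPML1-DL, 1X Tet inducer, ~16 h at 37 degrees C/5% CO2. Dye: ABD Ca8 no-wash + quencher, 45-90 min RT. Read: 10 s baseline, compound add, 110 s agonist phase; 54-4 EC80 (4uM final), 110 s antagonist phase.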
AT treatment: candidate therapy for ataxia-telangiectasia | F2112 A-T fibroblasts, KAP-1 phosphorylation AlphaLISA; neocarzinostatin DNA damage 30 min before lysis | Potency, µM (doses to about 57.5 µM), without a hit: top-dose activation, actives largely listed as activators | hit rate 0.19% among 320,000 | AID 485349; active = well fitted activation curve with a large enough effect; inconclusive = small, poorly fitted or top-dose-only effect; inactive = no such curve, though single readings can be large or run the other way; note: potency is the fitted concentration of half-maximal effect; % of control where 0% means no effect; nearly all actives have a fitted effect of over 45% in size
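hTERT-immortalized A-T patient fibroblasts (F2112), 500 cells/well in OPTI-MEM, 1% FBS, got compounds for 60 min, then NCS for 30 min at 37C. Lysates were then assayed for phospho-KAP-1 by AlphaLISA (anti-pKAP1 donor, anti-KAP1 acceptor beads), 6 hr at 25C.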
TRPML1 inh: blocks the human TRPML1 channel; Q9GZU1; TRPML1-inducible cells, Ca2+ dye fluorescence, FDSS; active compounds read low; inhibition of EC80 agonist-evoked calcium signal; hit rate 0.02% among 390,000; activity change, negative = inhibition, % (concentration not given with the values); AID 624415; in the data active = activity change below about -50%; inconclusive = between about -30% and that limit;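 note: stimulus is agonist 54-4 at its EC80 concentration; % is set by controls: 0 for no effect and ±100 for the full control effect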
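Tet-induced TRPML1-DL cells loaded with Ca8 no-wash calcium dye were read kinetically on FDSS. Compound addition was followed by EC80 agonist 54-4 (4 uM final); inhibition was read over 110 s.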
TRPV1 PAM: human TRPV1 potentiation | Q8NER1 | TRPV1-expressing cells, Fluo-8 calcium influx, capsaicin EC20 potentiation | potentiation, % at 8.33 µM | hit rate 0.02% among 320,000 | AID 540277; in the data active = potentiation above about 80%; inconclusive = between about 30% and that limit; note: 0% is about no effect
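Fluo-8 calcium influx in TRPV1-expressing cells, kinetic read (ex 480/em 520 nm). Compound added and read 3 min for agonist activity, followed by capsaicin at EC20 final and 2 min further read for enhancement.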
TRPV1 agonist: agonists of human vanilloid receptor 1 (TRPV1). activation, % at 8.33 µM. AID 540275. TRPV1-expressing cells, Fluo-8 calcium influx, agonist mode. hit rate 0.19% among 320,000. Q8NER1; in the data active = activation above about 80%; inconclusive = between about 30% and that limit; note: 0% is about no effect
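TRPV1-expressing cells were cultured overnight at 35.5C and loaded with Fluo-8 calcium dye for 40 to 90 min at room temperature. After a 10 s baseline, compound was added and calcium influx was read kinetically for 3 min (ex 480/em 520 nm).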
* hit, by the source's call; ? = inconclusive; . = not tested or not shown; ! = a repeat was not active. Shown are actives, neighbours in structure and some others; about 0.41% of the full set was active somewhere.

SMILES | TRPML1 ag | AT treatment | TRPML1 inh | TRPV1 PAM | TRPV1 agonist
CC1=CC(C)(C)N(C(=O)CN2C(=O)CCC2=O)c2ccc(C)cc21 | 0.3 | 5.6% | 4.5 | 2.4 | -3.9
O=C(Nc1cccc(Cl)c1)c1csc(-c2ccccc2)n1 | 1.9 | 31.6µM* | 4.2 | 16.8 | -7.1
O=S(=O)(Nc1ccc(-c2nc3cccnc3s2)cc1)c1ccccc1F | 1.2 | 15.8µM* | -24.6 | -7.0 | 5.2
Cc1cc(C(=O)Nc2ccc([N+](=O)[O-])cn2)cs1 | -0.8 | 9.3% | 0.8 | -35.6 | 82.5*
Cc1cccc2c1-c1sc(C(=O)N3CCCCC3)cc1CO2 | 0.6 | 12.1% | 27.0 | 2.3 | 88.0*
CCCCCCCCN1[C@@H](CC(=O)O)c2ccc(/C=C/C(=O)O)cc2S1(=O)=O | -0.2 | . | . | . | .
O=C(Nc1ccc(F)cc1)c1ccc2snnc2c1 | -0.1 | -1.4% | -7.4 | -17.6 | 81.8*
O=C(Oc1ccc2c(c1)OCO2)c1cccs1 | -1.0 | 1.8% | -50.1* | -3.3 | 1.1
Cc1cccc(N2CCN(C(=O)N3CCCCC3)CC2)c1C | 1.4 | -0.3% | 9.5 | -1.6 | 82.0*
Cc1ccc(C(=O)/C=C/C(=O)c2ccc(C)cc2)cc1 | 0.8 | 25.1µM* | 22.3 | 26.0 | ?
Cc1ccc(C(=O)Nc2sc3c(c2C(=O)O)CCCCC3)o1 | -0.4 | 10µM* | -4.2 | 0.5 | 2.9
CCN(CC)CCCOc1cc2nc(N3CCCN(C)CC3)nc(NC3CCN(C)CC3)c2cc1OC | -0.2 | . | . | . | .
CN(C)c1ccc(/C=C/c2cc3ccccc3c[n+]2C)cc1 | -0.4 | . | . | . | .
O=C(NCCCCNC(=O)c1ccc(F)cc1)c1ccc(F)cc1 | 0.5 | 5.2% | -0.2 | 1.7 | -0.5
Cc1ccc(/C=C(\C#N)C(=O)Nc2cccc(Br)c2)o1 | 0.3 | . | 10.7 | . | .
CC(O)[C@H]1CNC(=O)C(=O)N1CC1(c2ccccc2)CC1 (some centres undefined) | 0.9 | 8.91µM* | 7.3 | 1.1 | -1.9
Cn1c(=O)c2[nH]c(N3CCN(c4ccccn4)CC3)nc2n(C)c1=O | . | 13.8% | . | 18.9 | -6.4
COCCNC(=O)c1c[nH]c2ccc(S(=O)(=O)N(C)c3ccc(C)c(C)c3)cc2c1=O | -0.4 | 7.08µM* | -11.9 | 28.8 | 1.9
O=C1c2ccccc2NC(c2ccc3c(c2)OCO3)N1Cc1ccco1 (centres undefined) | 0.2 | . | . | . | .
NS(=O)(=O)c1ccc(NCCCn2ccnc2)c([N+](=O)[O-])c1 | -0.1 | -0.8% | -8.4 | -2.5 | 0.2
CCCCc1cc(=O)oc2c(CN3CCCC3)c(O)c(Cl)cc12 | -0.7 | 22.4µM* | 5.7 | 8.6 | -0.4
CCOC(=O)c1c(C)c(C(=O)NCc2cccs2)c(C)n1C | 0.4 | -3.3% | -56.7* | 10.9 | 2.3
O=C1NCCCC2c3cc(O)c4ccccc4c3OC12N1CCCCC1 (centres undefined) | . | 4.2% | . | 2.5 | -1.0
COc1ccc(Nc2nc(N3CCOCC3)nc(N3CCOCC3)n2)cc1 | . | -2.6% | . | -0.6 | 2.0
CC(C)C(=O)N1CCC2(CC1)Oc1ccc(F)cc1C(=O)C21CC(c2cccnc2)=NO1 (centres undefined) | . | -12.9% | . | -14.5 | 3.2
SMILES | TRPML1 ag | AT treatment | TRPML1 inh | TRPV1 PAM | TRPV1 agonist
CC(=O)c1ccc(Nc2nc(C)nc3c2oc2ccccc23)cc1 | . | -2.0% | . | 7.0 | ?
COc1cc2c(NC3CCN(C)CC3)nc(N3CCCN(C)CC3)nc2cc1OCCCC(C)C | -0.6 | . | . | . | .
O=C(Nc1nccs1)[C@@H]1CC=C[C@@H]2CCN(C3CCCCC3)C(=O)[C@@H]21 | -0.7 | . | . | . | .
COC(=O)c1ccc(C)cc1C1CN=NC12Cc1cc(C)ccc1C2=O (centres undefined) | 95.4* | . | -21.6 | . | .
CN(C)c1ccc(/C=C/c2c3c(nc4ccccc24)CCCC3)cc1 | 6.3 | . | . | . | .
Fc1ccc(Nc2ncnc3sc4c(c23)CCC4)cc1 | 3.3 | -1.2% | -5.5 | 6.9 | 80.6*
CC1CC(C)CN(C(=O)COC(=O)c2c[nH]c3ccccc23)C1 (centres undefined) | 1.2 | 10µM* | -2.5 | -18.1 | ?
C=CCN1C(=O)c2cccc3c(N4CCCCC4)ccc(c23)C1=O | 55.2* | 13.8% | 1.6 | 0.1 | 23.2
CN(C)c1ccc(/C=C\C=C/c2ccnc3ccccc23)cc1 | -0.3 | . | . | . | .

Screening results as filed in PubChem BioAssay.
